Among all 5,500 compounds or so, about 2,000 (36%) were called active. About 18% were inconclusive and are not listed. Rule as the data show it: active = normalized growth mostly below about 0.91 (no sharp cut-off); inconclusive = no clear call, values can overlap the other calls; inactive = mostly above about 0.92. This is one part of the list.
Experiment: chemical genetic growth profiling, strain panel (AID 1159580);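 also: tested at 20 µM; growth read once vehicle control cultures reached saturation at 30 °C; 1 = growth at the plate median or of vehicle wells; lower values mean less growth of the strain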
Conditions: growth OD

Measured: normalized growth

Cc1ncc([N+](=O)[O-])n1CCO
inactive: S. cerevisiae deletion strains, locus YJR075W, strain HOC1, active compounds read low 1.01 | S. cerevisiae deletion strains, locus YKL009W, strain mrt4, active compounds read low 0.969 | S. cerevisiae deletion strains, locus YKL068W, active compounds read low 0.99 | S. cerevisiae deletion strains, locus YKL085W, strain MDH1 (second series), active compounds read low 0.985 | S. cerevisiae deletion strains, locus YKL085W, strain MDH1, active compounds read low 0.985 | S. cerevisiae deletion strains, locus YKL160W, strain elf1, active compounds read low 0.955 | S. cerevisiae deletion strains, locus YKL190W, strain CNB1, active compounds read low 0.99 | S. cerevisiae deletion strains, locus YKR001C, strain vps1, active compounds read low 1 | S. cerevisiae deletion strains, locus YKR026C, strain gcn3, active compounds read low 0.984 | S. cerevisiae deletion strains, locus YKR091W, strain srl3, active compounds read low 0.962 | S. cerevisiae deletion strains, locus YLL001W, strain dnm1, active compounds read low 0.926 | S. cerevisiae deletion strains, locus YLL026W, active compounds read low 0.977 | S. cerevisiae deletion strains, locus YLL041C, strain sdh2, active compounds read low 0.98 | S. cerevisiae deletion strains, locus YLR027C, strain aat2, active compounds read low 0.98 | S. cerevisiae deletion strains, locus YLR039C, strain RIC1, active compounds read low 0.972 | S. cerevisiae deletion strains, locus YLR058C, strain SHM2, active compounds read low 0.97 | S. cerevisiae deletion strains, locus YLR102C, strain apc9, active compounds read low 0.991 | S. cerevisiae deletion strains, locus YLR113W, strain HOG1, active compounds read low 1.05 | S. cerevisiae deletion strains, locus YLR221C, strain rsa3, active compounds read low 0.941 | S. cerevisiae deletion strains, locus YLR258W, strain gsy2, active compounds read low 0.988 | S. cerevisiae deletion strains, locus YLR262C, strain YPT6 (second series), active compounds read low 0.964 | S. cerevisiae deletion strains, locus YLR262C, strain YPT6, active compounds read low 0.907 | S. cerevisiae deletion strains, locus YLR268W, strain sec22, active compounds read low 1.08 | S. cerevisiae deletion strains, locus YLR320W, strain mms22, active compounds read low 0.948 | S. cerevisiae deletion strains, locus YLR330W, strain CHS5, active compounds read low 0.987 | S. cerevisiae deletion strains, locus YLR342W, strain FKS1 (second series), active compounds read low 0.982 | S. cerevisiae deletion strains, locus YLR342W, strain FKS1, active compounds read low 0.978 | S. cerevisiae deletion strains, locus YLR357W, strain rsc2, active compounds read low 0.973 | S. cerevisiae deletion strains, locus YLR370C, strain arc18, active compounds read low 0.972 | S. cerevisiae deletion strains, locus YLR371W, strain rom2, active compounds read low 0.975 | S. cerevisiae deletion strains, locus YLR384C, strain iki3, active compounds read low 0.982 | S. cerevisiae deletion strains, locus YLR418C, strain cdc73, active compounds read low 0.991 | S. cerevisiae deletion strains, locus YML016C, strain PPZ1, active compounds read low 0.986 | S. cerevisiae deletion strains, locus YML032C, strain rad52, active compounds read low 1.01 | S. cerevisiae deletion strains, locus YML120C, strain ndi1, active compounds read low 0.942 | S. cerevisiae deletion strains, locus YML124C, strain tub3, active compounds read low 0.984 | S. cerevisiae deletion strains, locus YMR058W, strain fet3, active compounds read low 0.983 | S. cerevisiae deletion strains, locus YMR078C, strain ctf18, active compounds read low 0.976 | S. cerevisiae deletion strains, locus YMR125W, strain sto1, active compounds read low 0.958 | S. cerevisiae deletion strains, locus YMR129W, active compounds read low 0.98 | S. cerevisiae deletion strains, locus YMR205C, strain PFK2, active compounds read low 0.936 | S. cerevisiae deletion strains, locus YMR223W, strain ubp8, active compounds read low 0.952 | S. cerevisiae deletion strains, locus YMR231W, strain pep5, active compounds read low 0.986 | S. cerevisiae deletion strains, locus YMR263W, strain SAP30, active compounds read low 0.995 | S. cerevisiae deletion strains, locus YMR307W, strain GAS1, active compounds read low 0.976 | S. cerevisiae deletion strains, locus YNL067W, strain RPL9B, active compounds read low 0.994 | S. cerevisiae deletion strains, locus YNL071W, strain lat1, active compounds read low 0.978 | S. cerevisiae deletion strains, locus YNL128W, strain TEP1, active compounds read low 0.951 | S. cerevisiae deletion strains, locus YNL153C, strain GIM3, active compounds read low 1.01 | S. cerevisiae deletion strains, locus YNL183C, strain NPR1, active compounds read low 1.03 | S. cerevisiae deletion strains, locus YNL209W, strain ssb2, active compounds read low 0.974 | S. cerevisiae deletion strains, locus YNL233W, strain BNI4, active compounds read low 1.02 | S. cerevisiae deletion strains, locus YNL248C, strain rpa49, active compounds read low 0.981 | S. cerevisiae deletion strains, locus YNL250W, strain rad50, active compounds read low 0.975 | S. cerevisiae deletion strains, locus YNL271C, strain bni1, active compounds read low 0.989 | S. cerevisiae deletion strains, locus YNL298W, strain CLA4, active compounds read low 0.992 | S. cerevisiae deletion strains, locus YNL307C, strain MCK1, active compounds read low 0.989 | S. cerevisiae deletion strains, locus YNL322C, strain KRE1 (second series), active compounds read low 0.974 | S. cerevisiae deletion strains, locus YNL322C, strain KRE1, active compounds read low 0.986 | S. cerevisiae deletion strains, locus YNR049C, strain mso1, active compounds read low 0.96 | S. cerevisiae deletion strains, locus YNR052C, strain pop2, active compounds read low 0.989 | S. cerevisiae deletion strains, locus YOL006C, strain TOP1, active compounds read low 1 | S. cerevisiae deletion strains, locus YOL012C, strain htz1 0.99 | S. cerevisiae deletion strains, locus YOL147C, strain pex11, active compounds read low 0.986 | S. cerevisiae deletion strains, locus YOR001W, strain rrp6, active compounds read low 1 | S. cerevisiae deletion strains, locus YOR061W, strain CKA2, active compounds read low 0.967 | S. cerevisiae deletion strains, locus YOR069W, strain VPS5, active compounds read low 0.989 | S. cerevisiae deletion strains, locus YOR070C, strain gyp1, active compounds read low 0.987 | S. cerevisiae deletion strains, locus YOR080W, strain dia2, active compounds read low 0.977 | S. cerevisiae deletion strains, locus YOR083W, strain WHI5, active compounds read low 0.954 | S. cerevisiae deletion strains, locus YOR106W, strain vam3, active compounds read low 0.937 | S. cerevisiae deletion strains, locus YOR136W, strain idh2, active compounds read low 0.984 | S. cerevisiae deletion strains, locus YOR144C, strain elg1, active compounds read low 0.989 | S. cerevisiae deletion strains, locus YOR184W, strain ser1, active compounds read low 0.998 | S. cerevisiae deletion strains, locus YOR231W, strain MKK1, active compounds read low 1.06 | S. cerevisiae deletion strains, locus YOR265W, strain rbl2, active compounds read low 0.985 | S. cerevisiae deletion strains, locus YOR270C, strain vph1, active compounds read low 0.958 | S. cerevisiae deletion strains, locus YOR290C, strain snf2, active compounds read low 0.91 | S. cerevisiae deletion strains, locus YOR316C, strain cot1, active compounds read low 0.992 | S. cerevisiae deletion strains, locus YPL051W, strain arl3, active compounds read low 0.978 | S. cerevisiae deletion strains, locus YPL055C, strain LGE1, active compounds read low 0.974 | S. cerevisiae deletion strains, locus YPL078C, strain atp4, active compounds read low 0.959 | S. cerevisiae deletion strains, locus YPL106C, strain sse1, active compounds read low 0.943 | S. cerevisiae deletion strains, locus YPL240C, strain hsp82, active compounds read low 0.983 | S. cerevisiae deletion strains, locus YPL241C, strain CIN2, active compounds read low 0.982 | S. cerevisiae deletion strains, locus YPL256C, strain CLN2, active compounds read low 1.1 | S. cerevisiae deletion strains, locus YPR119W, strain clb2, active compounds read low 0.992 | S. cerevisiae deletion strains, locus YPR141C, strain kar3, active compounds read low 0.982 | S. cerevisiae deletion strains, locus YPR163C, strain tif3, active compounds read low 0.987 | S. cerevisiae deletion strains, locus YPR167C, strain met16, active compounds read low 0.998 | S. cerevisiae deletion strains, strain wtn01, active compounds read low 1.02 | S. cerevisiae strains, strain wild type, active compounds read low 0.98
